KCNH2 3.1 inh – inhibitors of human KCNH2 3.1 potassium channel isoform | U2OS KCNH2 3.1, thallium flux FluxOr; active compounds read low | activity change, % (tested at about 1.8 µM) | hit rate 0.95% among 340,000 | AID 720553;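 active = maximum activity change below -70%; inconclusive = maximum activity change from -70% to -50%; inactive = maximum activity change above -50%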;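 note: thallium influx rate constant from kinetic fluorescence after stimulation buffer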
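Channel expression came from 3.1 mutant virus (1.77 x 10^8 /mL) applied to suspended U2OS cells for 4 h. Flux was tracked with FluxOr dye plus Red40 quencher, and kinetic rate constants normalized to controls.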
KAT2A inh – GCN5L2 (KAT2A) acetyltransferase inhibition; hit rate 0.21% among 390,000; Potency, µM (highest dose often 58.9 µM), actives largely listed as inhibitors; GCN5L2 HAT assay, ThioGlo1 CoA-SH fluorescence; Q92830
Target sequence (Q92830 whole entry, looked up): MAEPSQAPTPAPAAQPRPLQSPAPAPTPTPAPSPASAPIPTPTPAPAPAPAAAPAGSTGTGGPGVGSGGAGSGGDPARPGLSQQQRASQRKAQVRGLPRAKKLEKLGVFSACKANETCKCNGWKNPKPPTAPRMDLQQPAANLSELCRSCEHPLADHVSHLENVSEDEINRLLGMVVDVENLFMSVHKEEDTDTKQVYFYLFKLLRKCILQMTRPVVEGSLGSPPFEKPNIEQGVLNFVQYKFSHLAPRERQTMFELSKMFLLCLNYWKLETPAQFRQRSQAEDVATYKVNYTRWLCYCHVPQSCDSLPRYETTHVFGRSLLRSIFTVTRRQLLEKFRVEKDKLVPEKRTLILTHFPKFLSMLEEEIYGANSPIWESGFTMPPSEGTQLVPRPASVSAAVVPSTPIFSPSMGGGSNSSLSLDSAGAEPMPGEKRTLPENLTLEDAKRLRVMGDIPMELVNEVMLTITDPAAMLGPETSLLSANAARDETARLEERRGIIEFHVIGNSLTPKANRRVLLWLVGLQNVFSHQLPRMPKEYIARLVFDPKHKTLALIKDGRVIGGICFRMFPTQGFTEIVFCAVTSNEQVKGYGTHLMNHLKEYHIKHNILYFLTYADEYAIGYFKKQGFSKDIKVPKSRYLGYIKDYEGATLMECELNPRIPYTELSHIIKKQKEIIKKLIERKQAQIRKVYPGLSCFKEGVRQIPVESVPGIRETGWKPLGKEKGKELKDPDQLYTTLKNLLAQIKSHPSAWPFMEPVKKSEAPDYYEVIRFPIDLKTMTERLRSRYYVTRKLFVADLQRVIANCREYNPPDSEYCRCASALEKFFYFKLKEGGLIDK
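Free CoA generated was detected with ThioGlo1 (50uM) fluorescence at Ex340nm/Em540nm, read immediately and after 20 min at room temperature. Enzyme, 20 nM in HEPES pH 7.5 buffer, saw compounds 15 min before adding 75uM H3(1-25) peptide and 70uM acetyl-CoA.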
PGK inhibitor – blocks T. brucei phosphoglycerate kinase. AID 602233. PGK/GAPDH coupled, Kinase-Glo luminescence, 60 min. Potency, µM (top dose mostly 57.5 µM), most hits filed as inhibitors. P07378. hit rate 0.043% among 380,000; note: nearly all actives have a fitted effect of over 60% in size
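Recombinant glycosomal PGK reaction used 1,3-bisphosphoglycerate generated in-well by GAPDH (100nM final) in 100mM TEA pH 7.6, 5mM MgCl2, 0.01% Tween-20. After 60 minutes at room temperature, ATP was read by Kinase-Glo Plus luminescence end-point.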
Pin1 inh – human Pin1 inhibition; Q13526; Pin1 FP peptide displacement, HiFluor488, 10 min; Potency, µM (doses to about 115 µM), most hits filed as inhibitors; hit rate 0.009% among 390,000; AID 504891; active = well fitted inhibition curve with a large enough effect in the polarisation, with a control signal flat, not every such curve was filed as active; inconclusive = small, poorly fitted or top-dose-only effect, or effect the other way, or a change in a side signal; inactive = no such curve, though single readings can be large or run the other way; the % refers to the polarisation
KCNH2 WT inh – inhibitors of human wildtype KCNH2 potassium channel. Q12809. U2OS, BacMam KCNH2, thallium flux FluxOr; active compounds read low. activity change, % at 1.84 µM. hit rate 0.37% among 340,000;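 active = maximum activity change below -70%; inconclusive = maximum activity change between -70% and -50%; inactive = maximum activity change above -50%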
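U2OS cells transduced with wild-type KCNH2 virus are loaded with FluxOr dye for 45 min, and thallium flux is measured in kinetic reads before and after stimulation buffer. Rate constants are normalized to DMSO controls.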
RGS4 inh – human RGS4 inhibition; hit rate 0.039% among 390,000; Transcreener GDP fluorescence polarization, RGS4-accelerated GTP hydrolysis; Potency, µM (titrated, usually from 114 µM), usual class: inhibitors; P49798; note: nearly all actives have a fitted effect of over 75% in size
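MLSMR compounds (23 nl, pin-transferred) preincubated 10 min at room temperature with a 500nM (2x) first reagent, then RGS4 at 900nM (2x) plus Transcreener GDP mix added; fluorescence polarization (620/688 nm) read before and after 90 min at 30 °C.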
Hits are given with their value; – = inactive; ? = inconclusive; · = no result shown; [ ] = another dose, or the depositor's remark. Compounds with a hit are over-represented: about 1.2% of the library has one in this group of screens. Unless noted, calls come from the whole dose curve; as a rule, active = well fitted curve in the direction sought with a large enough effect; inconclusive = small, poorly fitted or top-dose-only effect, or another doubt; inactive = no such curve, though single readings can be large; an effect the other way counts as inactive or inconclusive.

SMILES	KCNH2 3.1 inh	KAT2A inh	PGK inhibitor	Pin1 inh	KCNH2 WT inh	RGS4 inh
COc1ccc(N2C(=O)CSC23C(=O)N(CC(=O)NCCc2ccccc2)c2ccccc23)cc1 (configuration not stated)	·	–	–	–	·	–
O=C(c1cccc(Cl)c1)N1CCN(CCc2ccccn2)CC1	·	–	–	–	·	–
CC(C)(C)C(=O)Nc1ccnc(-c2cccnc2)n1	·	–	·	·	·	·
CCC(c1ccccc1)c1nnc(NC(=O)c2ccco2)s1 (configuration not stated)	-117	–	–	–	–	–
COC(=O)c1ccccc1NC(=O)CCCn1c(=O)c2cccn2c2cccnc21	·	–	–	–	·	–
O=C1CCN(CCc2ccccc2)CCN1[C@H](CO)Cc1ccccc1	·	–	–	–	·	–
Cc1ccc(CCNC(=O)c2ccc(NC(=O)N3CCSc4ccccc43)cc2)cc1	·	–	–	–	·	–
CC(C)OCCCN1C(=O)c2[nH]nc(-c3ccccc3O)c2C1c1ccccc1F (configuration not stated)	·	–	–	–	·	–
CCc1noc(C)c1C(=O)N1CCN(c2ccc([N+](=O)[O-])cc2)CC1	–	·	–	·	–	·
CCN(CCNC(=O)C1CCN(Cc2nc(-c3cccc(Cl)c3)oc2C)CC1)c1ccccc1	–	–	–	–	–	–
CCN(CCNC(=O)C1CCCN(Cc2nc(-c3ccc(OC)cc3)oc2C)C1)c1ccccc1 (configuration not stated)	–	–	–	–	–	–
OC(COCc1cccs1)CN1CCN(c2ccccc2Cl)CC1 (configuration not stated)	-83	–	–	–	–	–
Cc1cc(C)c(CN2CCN(CCCn3ccc(NC(=O)OCc4ccccc4)nc3=O)CC2)c(C)c1	-82.1	·	–	–	–	–
COc1ccc(-c2ccc3c(N)c(C(=O)NCc4ccc(Cl)cc4)sc3n2)cc1	·	20µM	–	?	·	–
NCCCCCCNc1nc2c(N)ncnc2n1[C@@H]1O[C@@H]2COP(=O)(O)O[C@H]2[C@H]1O	·	–	·	·	·	·
COc1cc(NC(=O)CSc2nc(-c3ccc(C(C)C)cc3)no2)cc(OC)c1	·	?	–	–	·	–
COc1ccc(C(=O)NC2CC2)cc1OC1CCN(Cc2ccc(F)cc2)CC1	?	–	–	–	?	–
CCOC(=O)N1C(C)CN(/[N+]([O-])=N/Oc2ccc([N+](=O)[O-])cc2[N+](=O)[O-])CC1C (configuration not stated)	·	·	·	–	·	–
Cc1ccc(OCCN2CCN(c3ncnc4sc(C)c(C)c34)CC2)cc1	-79	–	–	–	–	–
CCOC(=O)c1c(C)[nH]c(C)c1S(=O)(=O)N(C)CC(=O)Nc1ccc(C)cc1Br	·	–	–	–	·	–
CCCNC(=O)c1cnc2c(-c3ccc(OCC)c(OCC)c3)c(C)nn2c1-c1ccccc1	·	–	·	–	·	–
CCc1oc2ccccc2c1C(=O)c1cc(I)c(O)c(I)c1	·	8.9µM	·	·	·	·
CCc1ccc(-c2nc(CN3CCC(C(=O)NCCN(CC)c4ccccc4)CC3)c(C)o2)cc1	-112.4	–	–	–	–	–
CCOC(=O)C1(Cc2cccc(OC)c2)CCCN(Cc2cc(OC)c(O)c(OC)c2)C1 (configuration not stated)	-193	–	–	–	-134	–
CN(C)c1ccnc(Nc2ccccc2)c1C#N	-90	–	–	–	–	–
SMILES	KCNH2 3.1 inh	KAT2A inh	PGK inhibitor	Pin1 inh	KCNH2 WT inh	RGS4 inh
Cc1c(Cl)cccc1NC(=O)c1ccc2c(c1)CCCN2S(C)(=O)=O	·	–	–	–	·	–
COc1ccc(-c2cc(C(F)(F)F)nc(SCCC(=O)Nc3ccc(OC)c(OC)c3)n2)cc1	·	–	–	–	·	–
O=C(CCC(=O)N1CCSc2ccccc21)NCc1cccc(Cl)c1	–	4.47µM	–	–	–	–
CC(C)CN1CCNC(=O)C1CC(=O)NCCc1cnn(-c2ccccc2)c1 (configuration not stated)	-114.1	–	–	?	–	–
COc1ccc(C)cc1NC(=O)c1ccc(CN2CCN(c3ccccc3)CC2)cc1	-104	–	–	–	–	–
Cc1ccc2cc(C)c(SCC(=O)Nc3ccc(S(=O)(=O)N4CCCC4)cc3)nc2c1	-100	–	–	–	–	–
O=C(O)COc1cccc2c1CCC=C2CCO/N=C(\c1ccccc1)c1cccnc1	·	–	·	·	·	·
CN(C)CCCNC(=O)/C(=C\c1ccc(-c2ccc(Br)cc2)o1)NC(=O)c1ccccc1	-117	–	–	–	–	–
Clc1ccc(Sc2cc(Cl)c(Cl)cc2Cl)cc1	·	–	·	·	·	·
c1ccc(CNc2nc3ccccc3[nH]2)cc1	–	–	–	–	–	–
Cc1ccc2c(Sc3ccccc3)c(C(=O)NCc3ccccc3F)[nH]c2c1	·	–	–	–	·	–
COc1ccc(C2C(C#N)=C(N)Nc3nc4ccccc4n32)cc1 (configuration not stated)	–	–	–	?	-113	–
CCc1c(C)nc(SC/C=C/c2ccccc2)[nH]c1=O	-120	–	–	–	–	–
O=C(CN1CCN(CCC(=O)Nc2ccccc2F)CC1)Nc1ccc(Cl)cc1	-108	–	–	–	-102	–
Cn1c2c(c3ccccc31)CCN(CCCCN1CCN(c3ccccc3)CC1)C2=O	-109	·	–	–	-78	–
CCN(CCNC(=O)C1CCN(Cc2nc(-c3ccc(Cl)cc3)oc2C)CC1)c1ccccc1	-72.2	–	–	–	–	–
Cn1ccnc1SCc1ccc([N+](=O)[O-])cc1	–	0.79µM	–	–	–	–
CCCOc1ccc(/C(CC)=N/NC(=O)C2(C)CC2(Br)Br)cc1 (configuration not stated)	-77	–	–	–	–	–
Cc1ccc(CN2CCN(Cc3cccn3-c3nccs3)CC2CCO)cc1 (configuration not stated)	-88	–	–	–	–	–
Cn1c(=O)n(C)c2cc(CNCc3ccc(F)cc3)ccc21	·	–	–	–	·	–
O=C1C(=O)N(C2CCN(C(=O)c3ccccc3F)CC2)CCN1Cc1ccc(F)cc1	·	–	–	–	·	–
COc1cc(N=c2ssnc2Cl)cc(OC)c1	–	22µM	–	–	–	?
Cc1ccc(CN2CCN(Cc3cccn3-c3ccccn3)CC2CCO)cc1 (configuration not stated)	-72	–	–	–	-76	–
O=C(CNC(=O)c1ccncc1)N/N=C/c1cc(Br)ccc1O	·	–	–	–	–	–
COc1ccc(-c2cc(C#N)nc(Cl)n2)cc1	-80.2	–	–	–	–	–
Cc1cc(C)c2c(c1)NC(C(=O)O)C1CC=CC21 (configuration not stated)	–	28.2µM	?	?	–	?
COc1ccc(C(=O)C2CCCN(Cc3cn[nH]c3-c3ccc(F)cc3)C2)cc1OC (configuration not stated)	–	–	–	–	–	–
O=[N+]([O-])c1cc(-n2cnnn2)ccc1N1CCC(Cc2ccccc2)CC1	-81	–	–	?	–	–
Cc1ccc2c(=O)c3cccc(CC(=O)O)c3oc2c1C	·	–	·	·	·	·

Screening results deposited in PubChem BioAssay by National Center for Advancing Translational Sciences (NCATS).
